Consider 37 molecules from PubChem BioAssay (NCATS).

The source made the active and inactive calls. Calls follow the shape of the dose curve; as a rule, active = well fitted inhibition curve with a large enough effect; inconclusive = small, poorly fitted or top-dose-only effect; inactive = no such curve, though single readings can be large or run the other way.
Potency is read from the fitted curve at half-maximal effect.

A short description of this experiment: qHTS assay for measurement of the activity of small molecule inhibitors on Zika virus induced Caspase-3 activity in human astrocytoma cells (AID 1224859).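 As to activity change, negative = inhibition: plate controls were ZIKV-infected untreated cells for no effect and uninfected cells for full effect.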 To be noted: SNB-19 ZIKV-induced caspase-3/7, luminescence, 6 h; series mostly up to 45.7 µM; activity change, negative = inhibition: at the top concentration. In outline:
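Luminescence read-out (Caspase-Glo 3/7, 30 min RT) of caspase activity in SNB-19 cells infected 6 h with ZIKV, 2 FFU/cell, after 1 h compound pretreatment; % inhibition from induction normalised to uninfected (0%) and infected (100%) wells.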
(qHTS replaces the single test concentration by a dilution series.)
In the case of `NC(CCCP(=O)(O)O)C(=O)O` (configuration not stated), the “activity change, negative = inhibition” value was 7.67% (inactive). Same read-out and setting: with `COc1ccnc2c1CCCCC2S(=O)c1nc2ccccc2[nH]1` (configuration not stated) the figure was -1.95% (inactive); with `CC[C@@H](C)[C@H]1O[C@]2(CC[C@H]1C)C[C@@H]1C[C@@H](CC=C(C)[C@@H](O[C@H]3C[C@H](OC)[C@@H](O[C@H]4C[C@H](OC)[C@@H](O)[C@H](C)O4)[C@H](C)O3)[C@@H](C)C=CC=C3CO[C@@H]4[C@H](O)C(C)=C[C@@H](C(=O)O1)[C@]34O)O2`, 64% (inactive). Same read-out and setting: with `N=C1N=C(N)c2cc3ccccc3cc21` the figure was 106% [at 92.8 µM] (inactive); with `N=C(N)SCCc1ccc(CCSC(=N)N)cc1`, -5.54% (inactive). Same read-out and setting: with `CC(C)CC(NP(=O)(O)O[C@@H]1O[C@@H](C)[C@H](O)[C@@H](O)[C@H]1O)C(=O)NC(Cc1c[nH]c2ccccc12)C(=O)O` (some centres not stated) the figure was -0.572% (inactive); with `CCN(CC)c1ncnc2c1ncn2[C@@H]1O[C@H](COP(=O)(O)OP(=O)(O)C(Br)(Br)P(=O)(O)O)[C@@H](O)[C@H]1O`, -3.45% (inactive); with `Nc1ccc(O)c([N+](=O)[O-])c1`, -1.16% [at 92.8 µM] (inactive). As for `COC(=O)Nc1nc2ccc(C(=O)C3CC3)cc2[nH]1`, the “activity change, negative = inhibition” value is 13.5% (inactive). On the same count and under the same terms, with `O=[N+]([O-])c1ccc2c(c1)S(=O)(=O)C=C2` the figure was 8.89% (inactive); with `CC(=O)SCC[N+](C)(C)C`, -9.14% (inactive).

Take `CN1CCc2cc(O)c(O)cc2C(c2ccccc2)C1` (configuration not stated): the “activity change, negative = inhibition” value was 0.552% (inactive). Still for that read-out and setting: with `CCNC(=O)[C@H]1O[C@@H](n2cnc3c(N)nc(NCCc4ccc(CCC(=O)O)cc4)nc32)[C@H](O)[C@@H]1O` the figure was -11% (inactive).

With `CO/S(=N\S(=O)(=O)c1ccc(Cl)cc1)c1ccc([N+](=O)[O-])cc1` (configuration not stated), the “activity change, negative = inhibition” value is -1.23% (inactive).

As to `N#C/C(=C\c1c[nH]c2ccccc12)C(=O)c1ccc(O)c(O)c1`, the “activity change, negative = inhibition” value was -1.55% (inactive). Still for that read-out and setting: with `Cc1ccc(C(=O)O[C@H](C(=O)O)[C@@H](OC(=O)c2ccc(C)cc2)C(=O)O)cc1` (tested in a mixture with another compound) the figure was -3.3% (inactive); with `Oc1ccc(C2CNCc3sccc32)cc1O` (configuration not stated), -4.27% (inactive); with `S=c1[nH]c2ccccc2s1`, -3.22% [at 92.8 µM] (inactive). Still for that read-out and setting: with `C[C@@H](NC(=O)/C(C#N)=C/c1ccc(O)c(O)c1)c1ccccc1` the figure was 0.794% (inactive); with `C[N+](C)(CCCCCC[N+](C)(C)CCCN1C(=O)c2cccc3cccc(c23)C1=O)CCCN1C(=O)c2cccc3cccc(c23)C1=O`, 0.648% (inactive).

Turning to `CO/N=C(\C(=O)N[C@@H]1C(=O)N2C(C(=O)O)=C(COC(C)=O)CS[C@H]12)c1csc(N)n1`, the “activity change, negative = inhibition” value was -4.96% (inactive). The same measure, in the same setting: with `CC(C)ON([C@@H](C(=O)NO)C(C)C)S(=O)(=O)c1ccc(-c2ccccc2)cc1` the figure was -5.26% (inactive); with `Cc1nc2sccn2c(=O)c1CCN1CCC(=C(c2ccccc2)c2ccc(F)cc2)CC1`, 8.39% (inactive); with `CCCC1(C)C(C#N)(C#N)C1(C#N)C#N`, 16.1% (inactive). Still for that read-out and setting: with `CCc1c(C(=O)NCCc2ccc(N3CCCCC3)cc2)[nH]c2ccc(Cl)cc12` the figure was -4.73% (inactive); with `CCN1/C(=C/C(C)=O)Sc2ccc(OC)cc21`, -3.29% (inactive). Same read-out and setting: with `CCCCN1CCC(n2c(=O)[nH]c3ccccc32)CC1` the figure was -2.75% (inactive); with `OC[C@H]1O[C@@H](n2cnc3c(NC4CCCC4)ncnc32)[C@H](O)[C@@H]1O`, -5.88% (inactive).

In the case of `CNc1ncnc2c1ncn2[C@@H]1O[C@H](CO)[C@@H](O)[C@H]1O`, the “activity change, negative = inhibition” value was -0.692% (inactive).

`Cn1cc(C2=C(c3ccc(Cl)cc3Cl)C(=O)NC2=O)c2ccccc21`: the “activity change, negative = inhibition” value was -3.13% (inactive). Same read-out and setting: with `O=Cc1ccc(O)c(O)c1O` the figure was -6.15% (inactive); with `CN(C)c1ccc(N=NS(=O)(=O)O)cc1`, -7.91% [at 92.8 µM] (inactive). On to `O=C1C(SCCO)=C(SCCO)C(=O)c2ccccc21`, for which the “activity change, negative = inhibition” value is -7.4% (inactive).

In the case of `CNC(=O)[C@H]1O[C@@H](n2cnc3c(NCc4ccc(N)cc4)ncnc32)[C@H](O)[C@@H]1O`, the “activity change, negative = inhibition” value was -1.98% (inactive). Take `COc1ccc(NC(=O)/C=C/c2ccc(Cl)cc2)cc1`: the Potency was 5.62 µM (active). As for `COc1ccccc1N1CCN(CCCCNS(=O)(=O)c2cccc3c(N(C)C)cccc23)CC1`, the “activity change, negative = inhibition” value is 13.7% (inactive).

As to `O=C(O)[C@@H]1C[C@@H](C(=O)O)N1`, the “activity change, negative = inhibition” value is 1.38% (inactive).
